Experimental data taken from PubChem BioAssay (EPA / NIEHS).
Several values for one entry are separate records, joined by “and”; a condition that tells them apart may be missing. Equal values may be shown once. Records with an inconclusive call do not appear. A structure can be active in one record and inactive in another. Activity calls are given as the source filed them. How the source made its calls, unless noted: active means hit-call score of the fitted dose curve at least 0.9, where 1 is the maximum; inactive means score below 0.9.

Key:
[1] = target: Nuclear respiratory factor 1 (Homo sapiens) (UniProt Q16656); experiment: ATG_NRF1_CIS: Attagene CIS-FACTORIAL HepG2 Assay for human Nuclear Respiratory Factor 1 (NRF1) Orphan Gene (AID 2282987); details: HepG2 NRF1 cis-element reporter, Attagene multiplex; actives raise or lower the signal
In short: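 Endogenous NRF1-driven reporter transcription measured in transiently transfected human HepG2 liver cells. Readout: reporter mRNA by RT-PCR and capillary electrophoresis with fluorescence detection, 24 h post-dosing. Gain or loss of signal fitted relative to DMSO baseline.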

[2] = ATG_NFI_CIS: Attagene CIS-FACTORIAL HepG2 Assay for human Nuclear Factor I (NFI) (AID 2282989); details: HepG2 cis-regulatory reporter, NFI response element transcription; actives raise or lower the signal
In short: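 Reporter transcripts were measured by RT-PCR with fluorescent primer extension and capillary electrophoresis 24 h post-treatment. HepG2 cells carried transiently transfected cis-regulated reporter constructs reporting endogenous factor activity; gain or loss fitted against DMSO baseline.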

[3] = target: Myc proto-oncogene protein (Homo sapiens) (UniProt P01106); experiment: ATG_Myc_CIS: Attagene CIS-FACTORIAL HepG2 Assay for human Myelocytomatosis (Myc) Proto-Oncogene Transcription Factor (AID 2282990); details: HepG2, Attagene cis-reporter transcription factor activity; actives raise or lower the signal
In short: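 After 24 h chemical treatment of HepG2 cells carrying multiplexed cis-regulated reporter constructs, reporter transcripts quantified by RT-PCR and capillary electrophoresis of fluorescent fragments. Gain or loss fitted against DMSO baseline.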

[4] = ATG_NF_kB_CIS: Attagene CIS-FACTORIAL HepG2 Assay for human Nuclear Factor Kappa B (NF-kB) (AID 2282991); details: HepG2 Attagene cis-factorial NF-kB reporter mRNA; actives raise or lower the signal
In short: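 Read-out: reporter transcript levels quantified by RT-PCR plus capillary electrophoresis of 6-FAM-labelled, HpaI-cut fragments. Transfected HepG2 cells, 24 h compound exposure, endogenous NF-kB-driven cis element; gain or loss scored versus DMSO.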

[5] = ATG_NRF2_ARE_CIS: Attagene CIS-FACTORIAL HepG2 Assay for human Nuclear Factor Erythroid 2 Related Factor 2 (NFR2) response to Antioxidant Response Elements (ARE) (AID 2282992); details: HepG2 Attagene ARE/NRF2 reporter, transcription factor activity; actives raise or lower the signal
In short: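 Transient MRTU transfection of HepG2; 24 h compound exposure; TriZol RNA, RT with oligo(dT), PCR, 6-FAM primer extension, HpaI cut, CE. Bidirectional fit vs DMSO.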

[6] = ATG_Oct_MLP_CIS: Attagene CIS-FACTORIAL HepG2 Assay for human Octamer-Binding Transcription Factor (Oct) (AID 2282993); details: HepG2 Attagene cis-factorial Oct reporter, mRNA; actives raise or lower the signal
In short: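 Readout is reporter transcript level from RT-PCR with fluorescent primer extension and capillary electrophoresis, fitted in both directions against DMSO. Transfected HepG2 reporter units report endogenous factor activity after 24 h dosing.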

[7] = target: Cellular tumor antigen p53 (Homo sapiens) (UniProt P04637); experiment: ATG_p53_CIS: Attagene CIS-FACTORIAL HepG2 Assay for human p53 Transcription Factor (AID 2282994); details: HepG2 p53 cis-element reporter, Attagene mRNA; actives raise or lower the signal
In short: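 HepG2, transient MRTU transfection (cis promoter elements, endogenous TFs); 24 h dosing; RNA isolation, RT-PCR, 6-FAM primer extension, HpaI digest, CE fluorescence; bidirectional fit vs DMSO.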

[8] = BSK_3C_TissueFactor: BioMAP Diversity Plus: 3C Assay for Tissue Factor Biomarker Activity (AID 2282997); details: BioMAP 3C HUVEC, tissue factor biomarker readout; actives raise or lower the signal
In short: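 Endothelial monolayers (human umbilical vein, primary) are dosed, incubated 24 h, and assayed for Tissue Factor by ELISA; DMSO serves as negative control for bidirectional fitting.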

[9] = BSK_3C_uPAR: BioMAP Diversity Plus: 3C Assay for Urokinase-type plasminogen activator receptor (uPAR) Biomarker Activity (AID 2282998); details: BioMAP 3C HUVEC, uPAR biomarker ELISA; actives raise or lower the signal
In short: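 Cell-surface uPAR on HUVEC (3C system) read by ELISA at 24 h post-treatment, with DMSO as baseline and fitting in both directions. Parallel cultures stained with SRB to flag overt cytotoxicity.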

[10] = BSK_3C_VCAM1: BioMAP Diversity Plus: 3C Assay for Vascular cell adhesion molecule 1 (VCAM1) Biomarker Activity (AID 2282999); details: BioMAP 3C HUVEC, VCAM1 ELISA, cytokine-stimulated; actives raise or lower the signal
In short: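 Endothelial cells from human umbilical vein are treated with test chemical. At 24 h, VCAM-1 is measured by ELISA, and responses in either direction are fitted relative to DMSO.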

[11] = BSK_4H_Eotaxin3: BioMAP Diversity Plus: 4H Assay for Eotaxin 3 Biomarker Activity (AID 2283000); details: primary human endothelial cells (HUVEC); actives raise or lower the signal
In short: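 ELISA quantitation of CCL26 (Eotaxin-3) protein from chemically dosed human vascular endothelial cells at 24 h; increases and decreases both scored relative to DMSO-treated baseline.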

[12] = target: human Peroxisome Proliferator-activated Receptor alpha (PPARa), PPARA (gene 5465) (UniProt Q07869); experiment: ATG_PPARa_TRANS: Attagene TRANS-FACTORIAL HepG2 Assay for human Peroxisome Proliferator-activated Receptor alpha (PPARa) (AID 2283001; active means hit-call score of the fitted dose curve at least 0.9, where 1 is the maximum;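 on AC50: potency for gain of reporter signal over DMSO so agonist or activator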)
In short: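 Reporter transcripts from GAL4-UAS units in transfected HepG2 were quantified 24 h after dosing. Detection used reverse transcription, PCR, fluorescent primer extension and capillary electrophoresis, with DMSO as baseline.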

[13] = target: human Peroxisome Proliferator-activated Receptor delta (PPARd), PPARD (gene 5467) (UniProt Q03181); experiment: ATG_PPARd_TRANS: Attagene TRANS-FACTORIAL HepG2 Assay for human Peroxisome Proliferator-activated Receptor delta (PPARd) (AID 2283002; active means hit-call score of the fitted dose curve at least 0.9, where 1 is the maximum)
In short: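 Read-out is induced reporter mRNA, quantified by RT-PCR with fluorescent labelling and capillary electrophoresis after 24 h dosing. Cells are HepG2 transiently carrying multiple GAL4-UAS reporter units driven by exogenous NR-GAL4 chimeras; DMSO serves as baseline.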

[14] = read-out: Intercellular Adhesion Molecule 1 (ICAM1), ICAM1 (gene 3383); experiment: BSK_3C_ICAM1: BioMAP Diversity Plus: 3C Assay for Intercellular Adhesion Molecule 1 (ICAM1) Biomarker Activity (AID 2283003); details: primary human endothelial cells (HUVEC); actives raise or lower the signal
In short: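 Primary human umbilical vein endothelial cells in the BioMAP 3C system were exposed to chemicals for 24 h, then ICAM-1 was quantified by ELISA. Activity was fitted bidirectionally against the DMSO negative control baseline.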

[15] = BSK_3C_Proliferation: Cell Proliferation Assessment in the BioMAP Diversity Plus: 3C Assay (AID 2283006); details: primary human endothelial cells (HUVEC);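 on AC50: potency may reflect either rise or fall in cell number versus DMSO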
In short: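 Human umbilical vein endothelial cells were grown sub-confluent and exposed to chemical for 48 h, then fixed with 10% TCA and stained with 0.1% sulforhodamine B; absorbance at 560 nm gave relative cell number, fitted bidirectionally against DMSO baseline.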

[16] = target: Peroxisome proliferator-activated receptor gamma (Homo sapiens) (UniProt P37231); experiment: ATG_PPARg_TRANS: Attagene TRANS-FACTORIAL HepG2 Assay for human Peroxisome Proliferator-activated Receptor-gamma (PPARg) (AID 2283007; active means hit-call score of the fitted dose curve at least 0.9, where 1 is the maximum)
In short: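 Read-out: reporter mRNA induction, detected by fluorescence after RT-PCR and capillary electrophoresis. Transiently transfected human HepG2 liver cells carrying a chimeric NR-Gal4 construct were dosed for 24 h; activity was fitted upward relative to DMSO.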

[17] = target: Nuclear receptor subfamily 1 group I member 2 (Homo sapiens) (UniProt O75469); experiment: ATG_PXR_TRANS: Attagene TRANS-FACTORIAL HepG2 Assay for human Pregnane X Receptor (PXR) (AID 2283008; active means hit-call score of the fitted dose curve at least 0.9, where 1 is the maximum)
In short: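 Read-out is fluorescence of labelled reporter cDNA fragments separated by capillary electrophoresis after RT-PCR and HpaI digestion. Source: HepG2 cells carrying PXR-GAL4/UAS reporter constructs, treated 24 h; activity fitted upward relative to DMSO.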

[18] = target: human Retinoic Acid Receptor beta (RARb), RARB (gene 5915) (UniProt P10826); experiment: ATG_RARb_TRANS: Attagene TRANS-FACTORIAL HepG2 Assay for human Retinoic Acid Receptor beta (AID 2283004; active means hit-call score of the fitted dose curve at least 0.9, where 1 is the maximum)
In short: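 Fluorescent capillary-electrophoresis detection of GAL4-UAS reporter mRNA defines the endpoint, with induction over DMSO-treated wells scored as activity. Transiently transfected human hepatoma HepG2 cells expressing exogenous NR–Gal4 proteins are exposed to test chemicals for 24 h.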

[19] = target: human Retinoic Acid Receptor gamma (RARg), RARG (gene 5916) (UniProt P13631); experiment: ATG_RARg_TRANS: Attagene TRANS-FACTORIAL HepG2 Assay for human Retinoic Acid Receptor gamma (RARg) (AID 2283009; active means hit-call score of the fitted dose curve at least 0.9, where 1 is the maximum)
In short: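 HepG2 cells transiently transfected with multiplexed reporter units expressing chimeric RARg-GAL4 and GAL4-UAS-driven reporters; 24 h compound exposure. Reporter mRNA quantified by RT-PCR with fluorescent labelling and capillary electrophoresis; gain-of-signal fitted relative to DMSO baseline.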

[20] = target: Retinoic acid receptor alpha (Homo sapiens) (UniProt P10276); experiment: ATG_RARa_TRANS: Attagene TRANS-FACTORIAL HepG2 Assay for human Retinoic Acid Receptor alpha (RARa) (AID 2283005; active means hit-call score of the fitted dose curve at least 0.9, where 1 is the maximum)
In short: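 Reporter transcripts, measured by RT-PCR with fluorescent labeling and capillary electrophoresis after 24 h dosing, reflect activity of an exogenous human RARa–GAL4 fusion in transiently transfected HepG2. Fitted for increase relative to DMSO.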

Measured: AC50

Sequence of Nuclear respiratory factor 1 (Homo sapiens) (Q16656 whole entry, looked up): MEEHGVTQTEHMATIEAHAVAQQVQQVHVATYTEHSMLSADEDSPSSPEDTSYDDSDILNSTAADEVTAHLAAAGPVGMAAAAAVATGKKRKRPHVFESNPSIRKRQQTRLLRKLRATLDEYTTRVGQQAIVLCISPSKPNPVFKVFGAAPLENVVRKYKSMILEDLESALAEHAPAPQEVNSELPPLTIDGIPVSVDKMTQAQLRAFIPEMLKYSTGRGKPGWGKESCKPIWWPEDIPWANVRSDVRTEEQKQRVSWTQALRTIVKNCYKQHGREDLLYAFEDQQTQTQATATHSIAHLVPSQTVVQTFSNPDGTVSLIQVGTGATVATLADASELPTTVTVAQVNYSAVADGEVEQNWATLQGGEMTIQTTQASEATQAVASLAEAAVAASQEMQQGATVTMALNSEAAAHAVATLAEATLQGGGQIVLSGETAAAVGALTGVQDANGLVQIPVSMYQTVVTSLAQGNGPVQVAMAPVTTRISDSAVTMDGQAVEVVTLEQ
Sequence of human Peroxisome Proliferator-activated Receptor delta (PPARd), PPARD (gene 5467) (Q03181 whole entry, looked up, the tested form may be a part): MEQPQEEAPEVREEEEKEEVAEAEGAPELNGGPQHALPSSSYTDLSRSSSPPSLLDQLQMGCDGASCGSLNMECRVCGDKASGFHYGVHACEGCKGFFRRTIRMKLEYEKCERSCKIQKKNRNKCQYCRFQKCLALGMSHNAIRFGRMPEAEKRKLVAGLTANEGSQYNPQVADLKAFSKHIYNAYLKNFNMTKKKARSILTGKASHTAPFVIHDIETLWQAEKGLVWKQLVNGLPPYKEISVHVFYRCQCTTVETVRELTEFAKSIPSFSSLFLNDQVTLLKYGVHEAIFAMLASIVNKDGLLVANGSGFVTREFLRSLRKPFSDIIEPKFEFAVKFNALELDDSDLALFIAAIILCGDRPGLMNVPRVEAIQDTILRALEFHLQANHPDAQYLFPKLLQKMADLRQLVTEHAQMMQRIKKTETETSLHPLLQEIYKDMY
Sequence of Cellular tumor antigen p53 (Homo sapiens) (P04637 whole entry, looked up): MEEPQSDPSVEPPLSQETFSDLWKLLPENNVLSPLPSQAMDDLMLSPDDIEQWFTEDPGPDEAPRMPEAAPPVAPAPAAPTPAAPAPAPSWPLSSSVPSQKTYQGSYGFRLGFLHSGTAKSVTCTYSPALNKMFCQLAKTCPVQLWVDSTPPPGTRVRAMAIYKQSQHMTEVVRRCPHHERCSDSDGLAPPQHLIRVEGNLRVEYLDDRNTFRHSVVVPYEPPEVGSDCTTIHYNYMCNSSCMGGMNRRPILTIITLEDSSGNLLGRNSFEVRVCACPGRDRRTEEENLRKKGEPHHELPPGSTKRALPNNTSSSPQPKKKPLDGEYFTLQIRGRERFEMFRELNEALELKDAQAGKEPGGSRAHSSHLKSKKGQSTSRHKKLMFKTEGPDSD
Sequence of human Peroxisome Proliferator-activated Receptor alpha (PPARa), PPARA (gene 5465) (Q07869 whole entry, looked up, the tested form may be a part): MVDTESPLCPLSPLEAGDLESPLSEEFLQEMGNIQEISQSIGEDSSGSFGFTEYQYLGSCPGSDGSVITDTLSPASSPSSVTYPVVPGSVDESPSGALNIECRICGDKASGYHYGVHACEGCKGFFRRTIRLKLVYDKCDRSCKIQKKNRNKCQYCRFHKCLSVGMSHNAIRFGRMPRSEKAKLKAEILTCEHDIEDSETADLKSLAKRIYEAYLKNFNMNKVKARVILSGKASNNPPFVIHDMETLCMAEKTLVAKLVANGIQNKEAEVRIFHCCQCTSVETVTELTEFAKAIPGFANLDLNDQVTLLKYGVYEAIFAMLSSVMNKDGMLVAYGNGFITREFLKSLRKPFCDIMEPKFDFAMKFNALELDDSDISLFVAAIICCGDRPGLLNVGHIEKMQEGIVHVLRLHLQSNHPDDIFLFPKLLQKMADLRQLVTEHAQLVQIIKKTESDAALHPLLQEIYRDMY
Sequence of human Retinoic Acid Receptor gamma (RARg), RARG (gene 5916) (P13631 whole entry, looked up, the tested form may be a part): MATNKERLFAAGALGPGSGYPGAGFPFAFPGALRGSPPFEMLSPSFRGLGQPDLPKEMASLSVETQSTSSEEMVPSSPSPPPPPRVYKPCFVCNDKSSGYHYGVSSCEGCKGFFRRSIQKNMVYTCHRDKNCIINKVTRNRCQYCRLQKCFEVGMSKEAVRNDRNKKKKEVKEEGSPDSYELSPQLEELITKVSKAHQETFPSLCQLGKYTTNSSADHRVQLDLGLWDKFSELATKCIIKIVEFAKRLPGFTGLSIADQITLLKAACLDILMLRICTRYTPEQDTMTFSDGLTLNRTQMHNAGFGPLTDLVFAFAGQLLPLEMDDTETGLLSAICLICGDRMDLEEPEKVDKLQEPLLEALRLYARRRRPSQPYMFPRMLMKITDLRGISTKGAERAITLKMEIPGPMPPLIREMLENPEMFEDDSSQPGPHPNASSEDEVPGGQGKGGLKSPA
Sequence of human Retinoic Acid Receptor beta (RARb), RARB (gene 5915) (P10826 whole entry, looked up, the tested form may be a part): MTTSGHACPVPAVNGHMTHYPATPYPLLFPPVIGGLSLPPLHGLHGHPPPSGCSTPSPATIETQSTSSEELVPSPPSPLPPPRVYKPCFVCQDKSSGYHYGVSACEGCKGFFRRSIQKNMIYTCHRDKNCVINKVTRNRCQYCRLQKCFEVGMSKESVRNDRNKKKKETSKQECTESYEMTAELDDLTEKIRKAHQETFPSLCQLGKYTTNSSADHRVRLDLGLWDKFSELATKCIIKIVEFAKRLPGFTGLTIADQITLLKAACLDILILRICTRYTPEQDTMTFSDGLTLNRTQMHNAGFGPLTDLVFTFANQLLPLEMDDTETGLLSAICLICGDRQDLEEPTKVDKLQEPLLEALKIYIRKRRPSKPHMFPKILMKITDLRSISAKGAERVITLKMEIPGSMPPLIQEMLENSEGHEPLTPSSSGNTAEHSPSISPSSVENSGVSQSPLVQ
Sequence of Nuclear receptor subfamily 1 group I member 2 (Homo sapiens) (O75469 whole entry, looked up, the tested form may be a part): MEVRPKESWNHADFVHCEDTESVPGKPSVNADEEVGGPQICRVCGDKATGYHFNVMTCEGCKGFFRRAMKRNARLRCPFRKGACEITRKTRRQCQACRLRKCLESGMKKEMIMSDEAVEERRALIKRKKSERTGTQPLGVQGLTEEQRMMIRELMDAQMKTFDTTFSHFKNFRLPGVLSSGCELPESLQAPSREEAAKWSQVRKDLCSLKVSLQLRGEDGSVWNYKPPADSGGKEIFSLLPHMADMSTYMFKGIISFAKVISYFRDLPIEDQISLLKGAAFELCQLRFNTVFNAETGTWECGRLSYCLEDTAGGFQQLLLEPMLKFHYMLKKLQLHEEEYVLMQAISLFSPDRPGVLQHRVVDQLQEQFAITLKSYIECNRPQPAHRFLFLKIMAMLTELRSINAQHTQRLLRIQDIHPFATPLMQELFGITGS
Sequence of Peroxisome proliferator-activated receptor gamma (Homo sapiens) (P37231 whole entry, looked up, the tested form may be a part): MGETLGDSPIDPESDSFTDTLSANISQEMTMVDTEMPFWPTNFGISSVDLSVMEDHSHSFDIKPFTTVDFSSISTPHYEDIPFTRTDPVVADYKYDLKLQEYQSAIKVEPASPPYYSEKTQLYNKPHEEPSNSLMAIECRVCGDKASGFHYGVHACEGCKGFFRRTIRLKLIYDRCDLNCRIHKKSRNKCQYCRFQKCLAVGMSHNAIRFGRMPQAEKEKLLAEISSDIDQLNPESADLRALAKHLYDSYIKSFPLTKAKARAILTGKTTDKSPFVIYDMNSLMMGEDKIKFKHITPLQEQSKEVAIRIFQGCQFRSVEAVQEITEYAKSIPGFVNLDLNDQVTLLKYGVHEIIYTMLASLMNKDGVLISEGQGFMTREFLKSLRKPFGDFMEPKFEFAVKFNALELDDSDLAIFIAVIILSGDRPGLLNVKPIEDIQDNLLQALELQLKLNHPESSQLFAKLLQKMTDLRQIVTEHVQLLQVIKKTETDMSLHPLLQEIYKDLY
Sequence of Myc proto-oncogene protein (Homo sapiens) (P01106 whole entry, looked up, the tested form may be a part): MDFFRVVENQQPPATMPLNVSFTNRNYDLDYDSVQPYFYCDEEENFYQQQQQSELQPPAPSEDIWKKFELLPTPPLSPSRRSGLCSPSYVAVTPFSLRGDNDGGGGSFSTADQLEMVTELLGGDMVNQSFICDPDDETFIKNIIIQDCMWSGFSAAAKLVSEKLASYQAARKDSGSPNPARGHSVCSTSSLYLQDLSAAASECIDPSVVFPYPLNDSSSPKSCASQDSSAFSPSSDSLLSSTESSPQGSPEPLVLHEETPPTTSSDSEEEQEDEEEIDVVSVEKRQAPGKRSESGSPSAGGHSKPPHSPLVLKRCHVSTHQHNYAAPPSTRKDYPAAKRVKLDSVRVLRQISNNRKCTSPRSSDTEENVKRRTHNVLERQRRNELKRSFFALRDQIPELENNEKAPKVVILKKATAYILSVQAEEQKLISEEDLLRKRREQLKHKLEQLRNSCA
Sequence of Retinoic acid receptor alpha (Homo sapiens) (P10276 whole entry, looked up, the tested form may be a part): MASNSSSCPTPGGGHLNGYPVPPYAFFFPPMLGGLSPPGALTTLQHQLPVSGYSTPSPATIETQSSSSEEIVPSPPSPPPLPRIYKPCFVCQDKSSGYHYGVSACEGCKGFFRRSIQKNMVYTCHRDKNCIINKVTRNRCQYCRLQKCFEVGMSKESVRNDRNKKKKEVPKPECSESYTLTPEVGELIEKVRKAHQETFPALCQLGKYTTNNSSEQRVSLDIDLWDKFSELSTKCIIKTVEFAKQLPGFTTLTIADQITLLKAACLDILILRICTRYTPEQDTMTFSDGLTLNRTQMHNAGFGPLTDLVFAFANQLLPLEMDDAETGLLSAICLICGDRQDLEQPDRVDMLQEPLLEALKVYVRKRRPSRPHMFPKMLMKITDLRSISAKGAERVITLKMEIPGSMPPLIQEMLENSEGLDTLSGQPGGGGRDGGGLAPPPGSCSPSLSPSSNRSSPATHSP

C[C@@H]1C[C@H]2[C@@H]3CCC4=CC(=O)C=C[C@]4(C)[C@@]3(F)[C@@H](O)C[C@]2(C)[C@@]1(O)C(=O)COP(=O)(O)O
inactive: [1] | [2] | [3] | [4] | [5] | [6] | [7] | [8] | [9] | [10] | [11] | [12] | [13] | [14] | [15] | [16] | [17]
active: [11] 8.66 µM

CC(=O)NC1(c2cccc(F)c2)CCN(CC[C@@]2(c3ccc(Cl)c(Cl)c3)CN(c3ccccc3)C(=O)CO2)CC1
inactive: [8] | [12] | [13] | [18] | [19]
active: [1] 57.5 µM | [2] 41.7 µM | [3] 61.5 µM | [4] 55 µM | [5] 9.13 µM | [6] 37.3 µM | [7] 18.4 µM | [9] 20.4 µM | [10] 24.2 µM | [11] 27.1 µM | [15] 20.8 µM | [16] 49.1 µM | [17] 8.59 µM

COCC(C)OCC(C)O (centres undefined)
not listed: [12] | [16] | [17] | [18] | [20]
inactive: all other assays above

CCCCC(CC)COC(=O)CCCCC(=O)OCC(CC)CCCC (centres undefined)
inactive: all assays above

O=[N+]([O-])c1ccc(O)cc1
not listed: [17] | [18] | [19] | [20]
inactive: all other assays above

CC(C)(C)CC(C)(C)c1ccc(O)c(-n2nc3ccccc3n2)c1
active: [5] 36.4 µM | [6] 78.5 µM | [17] 3.65 µM
not listed: [12] | [16] | [18] | [20]
inactive: all other assays above

O=C(O)Cc1cc(I)c(Oc2cc(I)c(O)c(I)c2)c(I)c1
inactive: [1] | [7] | [9] | [10] | [11] | [12] | [13] | [14] | [20] | [17] | [19]
active: [2] 47.9 µM and 17.2 µM | [3] 48.6 µM and 16.8 µM | [4] 105 µM and 46.1 µM | [5] 17 µM and 16.9 µM | [8] 24.3 µM | [12] 67 µM | [15] 21.3 µM | [17] 13 µM

OCCC(F)(F)C(F)(F)C(F)(F)C(F)(F)C(F)(F)C(F)(F)C(F)(F)C(F)(F)F
active: [1] 242 µM | [2] 46 µM and 150 µM | [3] 150 µM | [4] 24.4 µM | [5] 24.6 µM and 37.3 µM | [7] 150 µM | [8] 43.1 µM and 10.6 µM | [9] 19.5 µM and 16.5 µM | [10] 30 µM and 21.8 µM | [11] 46 µM and 14.9 µM | [14] 40.5 µM and 15.1 µM | [15] 12.7 µM and 17.4 µM and 19.9 µM
inactive: [1] | [3] | [4] | [7] | [8] | [9] | [10] | [11] | [12] | [13] | [14] | [17]

Oc1cccc(O)c1
not listed: [6] | [16] | [19] | [20]
inactive: all other assays above

CN(C)C=O
not listed: [13] | [16] | [17] | [19]
inactive: all other assays above

COc1cc(CCC(=O)CC(=O)CCc2ccc(O)c(OC)c2)ccc1O
active: [5] 24.8 µM | [6] 68.8 µM | [7] 100 µM | [17] 5.26 µM
inactive: [1] | [2] | [3] | [4] | [12] | [13] | [18] | [20] | [19]
